# Experimental data from PubChem BioAssay (Tox21).
# Values without a mark were called inactive. Results filed as inconclusive are left out. A call without a number means that no potency is given here. The source made the active and inactive calls. Unless noted, calls come from the whole dose curve; as a rule, active = well fitted curve in the direction sought with a large enough effect in the repeat runs; inconclusive = weak or mixed curves; inactive = no such curve, though single readings can be large; an effect the other way counts as inactive or inconclusive.
# Columns and labels:
# [1] = qHTS assay to identify small molecule antagonists of the estrogen receptor beta (ER-beta) signaling pathway - cell viability counter screen (AID 1259382);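 note: HEK293T cells carrying ER-beta-UAS-bla reporter stimulated with estradiol; series mostly up to about 92 µM; nearly all actives have a fitted effect of over 55% in size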
# Outline: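 ER-beta-UAS-bla HEK293T cells in 2% charcoal-stripped FBS medium, treated with compound plus 1 nM 17-beta-estradiol for 16 h at 37C. Viability read by CellTiter-Glo luminescence after 30 min at room temperature in the same wells.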
# [2] = qHTS assay to identify small molecule agonists or antagonists of the thyroid stimulating hormone receptor (TSHR) signaling pathway - wild type cell line counter screen (AID 1259384; calls by dose curve)
# Outline: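 Wild-type Hek293 cells, 800/well, 18 h at 37C, then compound with Ro20-1724 for 30 min RT. cAMP by HTRF (cAMP-d2/anti-cAMP cryptate), 1 h RT, fluorescence read. 15 concentrations, triplicates.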
# [3] = molecular target: Thyrotropin receptor (Homo sapiens) (UniProt P16473); assay: qHTS assay to identify small molecule antagonists of the thyroid stimulating hormone receptor (TSHR) signaling pathway (AID 1259385; calls by dose curve; note: nearly all actives have a fitted effect of over 20% in size)
# Outline: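 TSHR-HEK293 cells (800/well) plated 18 h, then compounds with Ro20-1724 and TSH at 1.5 ng/mL final, 30 min at room temperature. cAMP quantified by HTRF (cAMP-d2/anti-cAMP-cryptate, 1 h); 15 concentrations in triplicate.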
# [4] = qHTS assay to identify small molecule agonists of the estrogen receptor alpha (ER-alpha) signaling pathway in the presence of an antagonist - cell viability counter screen (AID 1259386);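 note: cells exposed to compounds for 22 h at 37 °C before the viability read; nearly all actives have a fitted effect of over 30% in size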; note: potency is the fitted concentration of half-maximal effect
# Outline: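 Cell viability in VM7Luc4E2 cells (endogenous full-length ER-alpha) measured by CellTiter-Fluor fluorescence in the same wells as the luciferase screen. Cells pre-cultured 5 days in charcoal-stripped serum, then treated 22 h with compounds at 15 concentrations plus 10.0nM ICI-182,780.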
# [5] = molecular target: Progesterone receptor (Homo sapiens) (UniProt P06401); assay: qHTS assay to identify small molecule agonists of the progesterone receptor (PR) signaling pathway (AID 1346784; calls by dose curve; note: nearly all actives have a fitted effect of over 30% in size)
# Outline: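 Compounds were tested for PR agonism in HEK 293T cells bearing a beta-lactamase gene under UAS control. Treatment lasted 16 hr at 37C; signal came from fluorescence of a FRET substrate.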
# [6] = molecular target: Progesterone receptor (Homo sapiens) (UniProt P06401); assay: qHTS assay to identify small molecule antagonists of the progesterone receptor (PR) signaling pathway (AID 1346795; active = well fitted inhibition curve with a large enough effect in the signal ratio in the repeat runs, not every such curve was filed as active; the % refers to the signal ratio)
# Outline: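 In HEK293T cells bearing the PR-UAS-bla reporter, compound effects on promegestone-driven (1 nM) beta-lactamase expression are assessed after 16 hr using a fluorescent FRET substrate incubated 2 hr at room temperature.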
# [7] = qHTS assay to identify small molecule antagonists of the progesterone receptor (PR) signaling pathway - cell viability counter screen (AID 1346798); note: series mostly up to about 92 µM; nearly all actives have a fitted effect of over 50% in size
# Outline: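 Following a 4 hr attachment, PR-UAS-bla HEK293T cells in charcoal-stripped FBS medium were exposed to compounds with R5020 for 16 hr; CellTiter-Glo was added and luminescence read after 30 min at room temperature.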
# [8] = qHTS assay to identify small molecule agonists of the progesterone receptor (PR) signaling pathway - cell viability counter screen (AID 1346799; calls by dose curve; note: nearly all actives have a fitted effect of over 45% in size)
# Outline: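 Here, 3,000 PR-UAS-bla HEK293T cells per well were treated with compounds for 16 hr after a 6 hr preincubation at 37C and 5% CO2; cell viability is the CellTiter-Glo luminescence signal.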
# [9] = qHTS assay to identify small molecule antagonists of the TGF-beta/Smad signaling pathway - cell viability counter screen (AID 1346824); note: nearly all actives have a fitted effect of over 50% in size
# Outline: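 SBE-bla HEK 293T cells, incubated overnight, then compound plus 0.25 ng/mL TGF-beta1 (stock added) for 5 hr at 37 C. Viability was read in the same wells by CellTiter-Glo luminescence after 30 min at room temperature.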
# [10] = qHTS assay to identify small molecule agonists of the TGF-beta/Smad signaling pathway - cell viability counter screen (AID 1346829); note: top concentration of the series differs between compounds; nearly all actives have a fitted effect of over 45% in size
# Outline: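 CellTiter-Glo luminescence readout; SBE-bla HEK 293T cells, overnight plating, compound 5 hr at 37 C/5% CO2, then bla substrate 2 hr RT, then CellTiter-Glo 30 min RT.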
# [11] = qHTS assay to identify small molecule agonists of the TGF-beta/Smad signaling pathway (AID 1346859; active = well fitted activation curve with a large enough effect in the signal ratio in the repeat runs, not every such curve was filed as active; the % refers to the signal ratio; note: series mostly up to about 77 µM)
# Outline: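 Each well held 4,000 SBE-bla HEK 293T cells incubated overnight before compound addition; 5 hr later the cleavable FRET substrate went on for 2 hr at room temperature, and fluorescence was read at two emissions.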
# [12] = molecular target: Thyrotropin-releasing hormone receptor (Homo sapiens) (UniProt P34981); assay: qHTS assay to identify small molecule antagonists of the thyrotropin-releasing hormone receptor (TRHR) signaling pathway (AID 1346877; active = well fitted inhibition curve with a large enough effect in the repeat runs, not every such curve was filed as active; note: series mostly up to about 51 µM)
# Outline: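 TRHR-expressing HEK293 cells loaded with calcium dye for 2 h at 37 C; compounds pre-incubated 5 min at room temperature before TRH challenge at 1 nM final. Intracellular calcium fluorescence read kinetically for 3 min; 15 concentrations in triplicate.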
# [13] = molecular target: Thyrotropin-releasing hormone receptor (Homo sapiens) (UniProt P34981); assay: qHTS assay to identify small molecule agonists of the thyrotropin-releasing hormone receptor (TRHR) signaling pathway (AID 1346891; calls by dose curve; note: series mostly up to about 58 µM)
# Outline: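 Screening of agonists relied on calcium signalling in HEK293 cells expressing human TRHR: dye loading 2 h at 37 °C preceded compound addition and a 3-min fluorescence time course.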
# [14] = Human pregnane X receptor (PXR) small molecule agonists, qHTS cell viability counter screen (AID 1346977); note: nearly all actives have a fitted effect of over 50% in size
# Outline: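 Tox21 qHTS format; PXR-Luc HepG2, 2,000/well, charcoal-stripped FBS 5%. Cpd exposure 24hr. Read: CellTiter-Fluor fluorescence, multiplexed with luciferase.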
# [15] = Caspase-3/7 induction in HepG2 cells by small molecules, qHTS assay (AID 1346978); note: nearly all actives have a fitted effect of over 15% in size
# Outline: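 Wild-type HepG2 cells, 2,000/well, settled 5 hr at 37 C and 5% CO2, then compound-treated for 17 hr; caspase-3/7 activity read by luminescent Caspase-Glo 3/7 after 30 min at room temperature.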
# [16] = Caspase-3/7 induction in CHO-K1 cells by small molecules, qHTS cell viability counter screen (AID 1346979); note: nearly all actives have a fitted effect of over 35% in size; note: potency is the fitted concentration of half-maximal effect
# Outline: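 CellTiter-Fluor viability check, qHTS format: wild-type CHO-K1, 16hr compound treatment, 1hr reagent incubation, fluorescence read.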
# [17] = Caspase-3/7 induction in CHO-K1 cells by small molecules, qHTS assay (AID 1346980); note: nearly all actives have a fitted effect of over 15% in size
# Outline: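 Wild-type CHO-K1 cells exposed to compounds for 17hr at 37 C, 5% CO2. Caspase-3/7 activity then measured by Caspase-Glo 3/7 luminescence after 30min at room temperature.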
# [18] = Caspase-3/7 induction in HepG2 cells by small molecules, qHTS cell viability counter screen (AID 1346981); note: nearly all actives have a fitted effect of over 30% in size; note: potency is the fitted concentration of half-maximal effect
# Outline: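 Wild-type HepG2 cells, 2,000/well, settled 5 hr at 37 C, 5% CO2 before compound addition. Viability read by CellTiter-Fluor fluorescence, reagent added after 16 hr compound exposure, then 1 hr at 37C, in the same wells as the caspase read.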
# [19] = molecular target: Estrogen receptor (Homo sapiens) (UniProt P03372); assay: qHTS assay to identify small molecule agonists of the estrogen receptor alpha (ER-alpha) signaling pathway in the presence of an antagonist (AID 1259383; calls by dose curve; note: top concentration of the series differs between compounds; nearly all actives have a fitted effect of over 15% in size)
# Outline: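 VM7Luc4E2 cells express endogenous full-length ER-alpha with an ERE-luciferase reporter and were hormone-deprived for 5 days. Compounds at 15 concentrations were added with 10.0nM ICI-182,780 for 22hr at 37C. Luminescence was read with ONE-Glo.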
# Sequence of Progesterone receptor (Homo sapiens) (P06401 whole entry, looked up): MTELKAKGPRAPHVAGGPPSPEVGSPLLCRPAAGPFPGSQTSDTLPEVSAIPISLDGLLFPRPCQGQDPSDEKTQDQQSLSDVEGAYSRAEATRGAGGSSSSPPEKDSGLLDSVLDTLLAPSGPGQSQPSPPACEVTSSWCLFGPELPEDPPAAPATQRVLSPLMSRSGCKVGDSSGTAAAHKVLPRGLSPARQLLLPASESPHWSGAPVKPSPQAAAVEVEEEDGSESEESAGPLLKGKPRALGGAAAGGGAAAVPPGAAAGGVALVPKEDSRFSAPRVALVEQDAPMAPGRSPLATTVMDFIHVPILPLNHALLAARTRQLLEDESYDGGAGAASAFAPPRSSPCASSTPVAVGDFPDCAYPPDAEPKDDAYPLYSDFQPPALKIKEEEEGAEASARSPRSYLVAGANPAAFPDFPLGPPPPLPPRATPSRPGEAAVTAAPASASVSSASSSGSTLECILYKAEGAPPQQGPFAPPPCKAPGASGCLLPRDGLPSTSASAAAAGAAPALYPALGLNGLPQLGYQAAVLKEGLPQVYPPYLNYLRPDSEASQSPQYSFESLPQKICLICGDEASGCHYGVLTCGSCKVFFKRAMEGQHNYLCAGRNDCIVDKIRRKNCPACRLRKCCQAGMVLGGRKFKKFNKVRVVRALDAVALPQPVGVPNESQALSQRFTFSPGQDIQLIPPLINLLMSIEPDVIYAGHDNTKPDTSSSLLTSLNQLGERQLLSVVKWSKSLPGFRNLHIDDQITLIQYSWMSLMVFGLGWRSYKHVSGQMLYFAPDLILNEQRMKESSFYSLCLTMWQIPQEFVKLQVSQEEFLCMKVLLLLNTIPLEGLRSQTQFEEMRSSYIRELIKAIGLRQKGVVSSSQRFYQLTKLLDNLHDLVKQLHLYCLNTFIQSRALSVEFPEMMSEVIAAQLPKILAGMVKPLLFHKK
# Sequence of Estrogen receptor (Homo sapiens) (P03372 whole entry, looked up): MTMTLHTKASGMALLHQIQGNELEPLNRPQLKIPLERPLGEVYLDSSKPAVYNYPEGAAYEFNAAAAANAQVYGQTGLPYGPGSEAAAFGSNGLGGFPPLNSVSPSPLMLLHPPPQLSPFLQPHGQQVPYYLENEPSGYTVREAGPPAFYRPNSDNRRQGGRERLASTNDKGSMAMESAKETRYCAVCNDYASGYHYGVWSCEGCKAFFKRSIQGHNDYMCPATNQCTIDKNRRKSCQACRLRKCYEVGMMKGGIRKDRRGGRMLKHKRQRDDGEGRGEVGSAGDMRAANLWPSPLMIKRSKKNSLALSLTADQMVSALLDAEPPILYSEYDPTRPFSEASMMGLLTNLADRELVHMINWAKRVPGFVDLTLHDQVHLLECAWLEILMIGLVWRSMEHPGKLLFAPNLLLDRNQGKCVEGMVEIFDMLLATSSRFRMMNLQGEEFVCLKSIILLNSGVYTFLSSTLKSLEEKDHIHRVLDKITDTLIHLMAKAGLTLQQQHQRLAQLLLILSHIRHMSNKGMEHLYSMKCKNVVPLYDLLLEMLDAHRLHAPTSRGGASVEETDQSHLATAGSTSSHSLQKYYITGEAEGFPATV
# Sequence of Thyrotropin receptor (Homo sapiens) (P16473 whole entry, looked up): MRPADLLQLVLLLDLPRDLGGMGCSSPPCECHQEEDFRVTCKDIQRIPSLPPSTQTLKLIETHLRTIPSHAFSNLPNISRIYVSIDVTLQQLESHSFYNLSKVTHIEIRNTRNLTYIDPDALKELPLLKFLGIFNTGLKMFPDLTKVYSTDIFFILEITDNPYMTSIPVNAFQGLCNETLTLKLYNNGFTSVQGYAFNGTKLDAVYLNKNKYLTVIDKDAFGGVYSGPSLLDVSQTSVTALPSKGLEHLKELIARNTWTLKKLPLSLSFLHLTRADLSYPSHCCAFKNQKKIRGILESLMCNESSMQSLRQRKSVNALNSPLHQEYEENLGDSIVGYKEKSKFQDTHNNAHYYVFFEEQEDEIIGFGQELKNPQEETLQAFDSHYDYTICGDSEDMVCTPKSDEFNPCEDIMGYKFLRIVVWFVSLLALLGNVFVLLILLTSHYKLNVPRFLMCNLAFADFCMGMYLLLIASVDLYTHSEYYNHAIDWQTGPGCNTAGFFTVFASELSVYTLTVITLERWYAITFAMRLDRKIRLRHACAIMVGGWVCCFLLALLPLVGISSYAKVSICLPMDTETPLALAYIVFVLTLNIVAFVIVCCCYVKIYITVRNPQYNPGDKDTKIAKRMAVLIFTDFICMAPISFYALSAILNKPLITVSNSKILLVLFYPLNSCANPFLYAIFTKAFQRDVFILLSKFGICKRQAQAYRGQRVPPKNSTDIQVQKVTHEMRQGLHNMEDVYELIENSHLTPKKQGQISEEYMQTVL
# Sequence of Thyrotropin-releasing hormone receptor (Homo sapiens) (P34981 whole entry, looked up): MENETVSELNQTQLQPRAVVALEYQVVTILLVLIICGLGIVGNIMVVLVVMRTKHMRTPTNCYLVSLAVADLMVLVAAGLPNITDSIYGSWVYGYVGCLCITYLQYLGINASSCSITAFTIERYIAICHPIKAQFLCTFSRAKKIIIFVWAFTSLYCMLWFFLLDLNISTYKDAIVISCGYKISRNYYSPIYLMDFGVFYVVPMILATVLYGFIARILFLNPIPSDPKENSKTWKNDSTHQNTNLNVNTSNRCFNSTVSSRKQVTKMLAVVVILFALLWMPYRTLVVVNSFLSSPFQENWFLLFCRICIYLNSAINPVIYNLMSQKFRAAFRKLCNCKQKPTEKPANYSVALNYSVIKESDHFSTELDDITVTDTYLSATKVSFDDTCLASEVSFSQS
Compound,outcome [1],outcome [2],outcome [3],Potency [4],Potency [5],Potency [6],Potency [7],Potency [8],outcome [9],outcome [10],outcome [11],outcome [12],outcome [13],Potency [14],outcome [15],Potency [16],outcome [17],Potency [18],outcome [19]
CC(C)COC(=O)CCCCC(=O)OCC(C)C,inactive,inactive,inactive,inactive,inactive,inactive,inactive,inactive,inactive,inactive,inactive,inactive,inactive,inactive,inactive,inactive,inactive,inactive,–
C1=C\CC/C=C\CC/1,inactive,–,–,inactive,inactive,inactive,inactive,–,inactive,inactive,inactive,inactive,inactive,inactive,inactive,inactive,inactive,inactive,inactive
NS(=O)(=O)c1cc2c(cc1Cl)NC(C(Cl)Cl)NS2(=O)=O (configuration not stated),inactive,inactive,inactive,inactive,inactive,inactive,inactive,inactive,inactive,inactive,inactive,inactive,inactive,inactive,inactive,inactive,inactive,inactive,–
CCCCCCCCCCCCC1CO1 (configuration not stated),inactive,–,–,inactive,–,inactive,inactive,–,inactive,inactive,inactive,inactive,inactive,inactive,inactive,inactive,inactive,–,inactive
O=P(O)(O)OCC(O)CO (configuration not stated),inactive,–,–,inactive,–,inactive,inactive,inactive,inactive,inactive,inactive,–,–,inactive,inactive,inactive,inactive,inactive,inactive
CC1=NN(c2ccc(S(=O)(=O)O)cc2)C(=O)C1N=Nc1ccccc1 (configuration not stated),inactive,–,–,30.6 µM (active),inactive,inactive,inactive,–,inactive,inactive,inactive,inactive,inactive,–,inactive,48.6 µM (active),inactive,61.1 µM (active),inactive
Cc1ccccc1C,inactive,–,–,inactive,inactive,inactive,–,inactive,inactive,inactive,inactive,–,–,inactive,inactive,inactive,inactive,inactive,inactive
CN[C@@H]1[C@@H](O)[C@@H](O[C@@H]2[C@H](O)[C@H](O[C@H]3OC(CN)=CC[C@H]3N)[C@@H](N)C[C@H]2N)OCC1(C)O (some centres not stated),inactive,inactive,inactive,inactive,inactive,inactive,inactive,inactive,inactive,–,–,–,–,inactive,inactive,inactive,inactive,–,–
